Shown are actives, neighbours in structure and some others; about 3.8% of the full set was active somewhere.
MPTP inh: inhibitors of mitochondrial permeability transition pore | hit rate 1.4% among 360,000 | inhibition, % at 10 µM | isolated mouse mitochondria, Ca2+ swelling absorbance, 30 min;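 active means inhibition of 50% or more, scaled per plate between neutral and stimulator controls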;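 further: 0% = DMSO wells given calcium and 100% = 1 mM EGTA wells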
Yeast superoxide: caloric restriction mimetics inhibiting age-related superoxide in yeast. S. cerevisiae aged cells, superoxide DHE fluorescence; stronger effect = lower value. hit rate 0.18% among 330,000. superoxide response (% of plate mean), % at 10 µM;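 active means superoxide response under a set limit, about three screen SD below normal, cut at about 65% in these data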;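 further: yeast aged for seven days with compound at 30 °C before DHE staining; 100% = average MFI of all compound-treated wells on the plate with controls excluded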
H9c2 protect: protects H9c2 cardiomyocytes from peroxide injury | H2O2 injury protection, ATPLite, 2 h | protection from H2O2 cell death, % at 20 µM | hit rate 0.63% among 360,000 | AID 588492;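 active means compounds giving at least 50% protection of heart cells from peroxide-induced death in the single-dose screen, raw or plate-pattern-corrected value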;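 further: 0% = DMSO wells with peroxide and 100% = DMSO wells without peroxide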
Mot1-301 SUMO: inhibitors of SUMOylation pathway: yeast Mot1-301 growth rescue; hit rate 1% among 320,000; S. cerevisiae Mot1-301 growth rescue, ATP luminescence, 38.5C; percent above DMSO median, 100 means doubled; growth rescue, % at 18.8 µM;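 active means every valid replicate shows activation above 250% relative to neutral control wells; inactive means the rest, any valid replicate at or below 250%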;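 further: OY570 slx delta 5 strain wells were the positive control but not used for scaling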
FAS-TE inh: FAS thioesterase (human) inhibition; recombinant FAS-TE, OMFH fluorogenic substrate, fluorescence endpoint; inhibition, % at 15 µM; P49327; hit rate 0.67% among 360,000;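 active means compounds whose normalised, plate-corrected inhibition of enzyme fluorescence in the single-dose primary screen is 50% or more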;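 further: 0% = DMSO with enzyme and 100% = substrate without enzyme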
aDG glyco act: increases alpha dystroglycan glycosylation; Pro5-aDG cells, alpha-DG glycosylation AlphaScreen (IIH6); 0% Pro5, 100% B10-LARGE cell signal; activation, % at 10 µM; hit rate 0.22% among 360,000;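 active means activation of at least 8% versus controls, or a plate z-score of at least 8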;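 further: Pro5 are CHO cells carrying HIG-tagged alpha-DG that lacks glycosylation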
Rh123 counter: mitochondrial membrane potential, counter-screen | AID 624504 | shares compounds with MPTP inh | hit rate 78% among 5,000 | isolated mitochondria, Rhodamine 123 fluorescence | inhibition, % at 10 µM; in the data active means inhibition above about 22%;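 further: 0% = DMSO vehicle and 100% = positive control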
MPTP abs DR: dose response confirmation of mitochondrial permeability transition pore inhibitors; AID 651561; hit rate 58% among 780; isolated mitochondria swelling, absorbance; IC50, µM; shares compounds with MPTP inh; in the data active means IC50 below about 20 µM
MPTP cs DR: MPTP inhibitor counter-screen activity, dose response. shares compounds with MPTP inh. isolated mitochondria counterscreen, fluorescence read-out. IC50, µM. hit rate 49% among 780. AID 651564; in the data active means IC50 below about 80 µM
An asterisk follows results filed as active; i = inactive; / = no result shown.

SMILES	MPTP inh	Yeast superoxide	H9c2 protect	Mot1-301 SUMO	FAS-TE inh	aDG glyco act	Rh123 counter	others
Fc1ccc(-c2nn(-c3ccccc3)cc2CNCc2ccccc2)cc1	91*	97	-18	3	18	1	-10	MPTP abs DR=4.7*;MPTP cs DR=43*
O=C(Nc1ccc(OC(F)F)c(Cl)c1)C(c1ccccc1)c1ccccc1	83*	99	-35	-8	46	1	90*
CCOC(=O)C1(C)CCCN1C(=O)c1sccc1C (stereo not given)	2	/	2	/	-10	0	/
c1ccc2c(C[C@@H]3CNCCN3CC3CCCCC3)cccc2c1	54*	95	-15	-3	-54	1	-12
CCn1nc([N+](=O)[O-])c(C(C#N)c2nc3ccccc3n2C)c(Cl)c1=O (stereo not given)	54*	101	-7	5	9	0	67*
CC(C)N1CC2(CC(c3ccc(Cl)cc3Cl)=NO2)CN1C(=O)c1ccc(C(C)(C)C)cc1 (stereo not given)	52*	/	-33	/	21	1	14	MPTP abs DR=8.8*;MPTP cs DR=29*
CN(C)C(CNC(=O)c1cc(S(=O)(=O)N2CCOCC2)ccc1F)c1cccs1 (stereo not given)	1	105	-2	-4	-4	0	/
C[C@@H]1CN([C@@H](C)CO)C(=O)c2cc(N(C)C)ccc2O[C@@H]1CN(C)Cc1ccncc1	0	87	6	-3	-8	0	/
CCOC(=O)c1c(-c2ccccc2)oc2ccc(OCC(O)CN(C)C)cc12 (stereo not given)	99*	103	-2	15	-8	1	-13	MPTP abs DR=6.5*;MPTP cs DR=>80
N#CC1=C(N)NC(SCC(=O)Nc2ccc(Br)cc2)=C(C#N)C12CCCCC2	89*	94	-27	17	26	0	89*
O=C(Nc1cccc(C(F)(F)F)c1)N1CCC(c2nc(-c3ccc(F)cc3)no2)CC1	77*	126	-10	5	29	2	89*
COc1ccc(CNCC(O)(c2ccccc2)c2ccccc2)cc1	2	97	-10	-10	0	0	/
CCOC(=O)C(=NC1CCS(=O)(=O)C1)NNc1ccccc1Cl (stereo not given)	1	106	-3	165	3	0	/
CCC[C@H]1COCCS(=O)(=O)N1Cc1ccccc1	0	98	-4	633	-2	0	/
COc1ccc(Cc2nnc(SC)n2-c2ccc(F)cc2)cc1OC	-1	/	-3	/	2	0	/
COc1ccccc1N=c1scc(-c2ccc3c(c2)NC(=O)CO3)n1CC1CCCO1 (stereo not given)	64*	96	9	12	5	0	12	MPTP abs DR=i;MPTP cs DR=41*
CN1CCN(C(c2ccc(F)cc2)c2ccc3cccnc3c2O)CC1 (stereo not given)	-2	/	18	/	-8	0	/
Cc1sc2ncnc(SCC(=O)N3CCCCC3)c2c1C	-1	108	-6	281	0	0	/
CC(C)n1nc(C(=O)NNC(=O)c2ccc(OC(F)F)cc2)c2ccccc2c1=O	-1	93	5	2	3	0	/
CN1CCN(C(c2ccc(Br)cc2)c2cc(Cl)c3cccnc3c2O)CC1 (stereo not given)	76*	134	-15	268	0	0	-21
CC(/C=N/NC(=O)CSc1nc(C)cc(C)n1)=C\c1ccccc1	50*	112	-19	7	6	1	53*
CN1CCN(c2nc(-c3ccccc3O)nc3ccccc23)CC1	1	96	25	7	2	0	/
Cc1ccc(N/N=C(\C#N)C(=O)c2ccsc2)cc1	52*	85	-14	2	0	0	72*
CC(=O)c1c(C)[nH]c(C(=O)OCC(=O)Nc2cccc(S(=O)(=O)N3CCCC3)c2)c1C	62*	93	-11	2	0	1	61*
CCCOC(=O)c1cccc(Nc2nc(-c3cccnc3)nc3ccccc23)c1	66*	103	-26	-9	18	0	73*
SMILES	MPTP inh	Yeast superoxide	H9c2 protect	Mot1-301 SUMO	FAS-TE inh	aDG glyco act	Rh123 counter	others
FC(F)Sc1ccc(NC(=S)NC(c2ccccc2)c2ccccc2)cc1	98*	125	-29	-14	33	2	63*
CC(=O)Nc1ccc(S(=O)(=O)NNC(=S)NCc2ccco2)cc1	0	107	-3	-8	-7	0	/
O=C(CSC1=NS(=O)(=O)c2cc(Cl)ccc2N1)c1ccc(Cl)cc1	98*	100	-10	-6	0	0	88*
O=C(CC[C@H]1O[C@@H](n2cnc3c(NC(=O)c4ccccc4)ncnc32)[C@H](O)[C@@H]1O)NCCc1cc2ccccc2[nH]1	0	/	0	/	-2	0	/
O=C(CSC1=NS(=O)(=O)c2cc(Cl)ccc2N1)Nc1cccc(F)c1	62*	100	0	0	1	0	56*
O=C(COC(=O)Cc1c(Cl)cccc1Cl)Nc1ccc(OC(F)(F)F)cc1	66*	120	-9	4	36	0	73*
Cc1ccc(N2CC(C(=O)NCc3n[nH]c(=O)c4ccccc34)CC2=O)cc1 (stereo not given)	0	107	47	14	-5	0	/
Fc1ccc(-c2nc(-c3cccs3)[nH]c2-c2ccc(F)cc2)cc1	77*	119	-19	-3	26	1	74*
CCc1ccc2oc(C(=O)NCc3ccncc3)c(C)c2c1	69*	96	-14	201	-2	5	22*
COc1ccc(CCn2c(=N)c(C(=O)NCCN3CCOCC3)cc3c(=O)n4ccccc4nc32)cc1OC	-1	88	20	-16	-7	0	/
CN(C)CCN1C(=O)C(=O)/C(=C(/O)c2ccc(S(=O)(=O)N3CCOCC3)cc2)C1c1ccc(F)cc1 (stereo not given)	-2	100	2	-11	-4	6	/
O=C(COC(=O)c1cc(S(=O)(=O)N2CCCC2)ccc1O)Nc1ccc(SC(F)F)cc1	92*	104	-21	/	5	0	96*
Cc1ccc(OCc2cc(C(=O)NC3CCc4ccccc43)no2)cn1 (stereo not given)	-1	93	-16	18	3	2	/
COc1ccc2nc3cc(Cl)ccc3c(Nc3cc(CN4CCCC4)c(O)c(CN4CCCC4)c3)c2n1	72*	104	50*	29	-3	0	-26
Cc1csc(NC(=O)/C=C/c2ccco2)n1	0	104	2	-8	-9	0	/
O=C(COC(=O)C12CC3CC(CC(C3)C1)C2)Nc1nc2c(F)c(F)c(F)cc2s1	70*	88	-24	50	6	0	40*
